{"source": "PubChem BioAssay (Tox21)", "note": "Records with an inconclusive call do not appear. A call without a number means that no potency is given here. Unmarked numbers belong to inactive results. Active and inactive are the calls of the source. Calls come from the whole dose curve; as a rule, active = well fitted activation curve with a large enough effect in the repeat runs; inconclusive = weak or mixed curves; inactive = flat fitted curve, though single readings scatter.", "data": [{"experiment": "A CellTox Green Cytotoxicity Assay to monitor cytotoxicity in HEK293 cells - 24 hour (AID 1224875); note: nearly all actives have a fitted effect of over 45% in size", "conditions": "CellTox Green fluorescence; series mostly up to 76.8 µM", "text": "National Center for Advancing Translational Sciences [NCATS]\nNIH Chemical Genomics Center [NCGC]\nU.S. Environmental Protection Agency [EPA]\nNational Institutes of Environmental Health Sciences [NIEHS]\nNational Toxicology Program [NTP]\nCell-based models are critical for drug discovery. Determining the natural cytotoxic effects resulting from test compounds is an essential research activity. A CellTox Green Cytotoxicity Assay to monitor cytotoxicity in real time of continues cell culture during 40 hours of the compound treatment was used to screen Tox21 10K library compounds in Hek293 cells. CellTox Green Cytotoxicity Assay is a nonlytic, homogeneous, biofluorescent method to measure cytotoxicity in cell culture after experimental manipulation. The assay system uses a proprietary asymmetric cyanine dye that is excluded from viable cells but preferentially stains the dead cell's DNA. […] Viable cells produce no appreciable increases in fluorescence. Therefore, the fluorescence signal produced by the binding interaction with dead cell DNA is proportional to cytotoxicity.\nThe mixture of Hek293 cell suspension and reagents were dispensed at 600cells/6 ul/well in 1536-well tissue culture treated black solid bottom plates using a Multidrop dispenser. After the assay plates were incubated at a 37 C/5% CO2 incubator for 5 hours, 23 nL of compounds dissolved in DMSO, positive and negative controls was transferred to the assay plate by a pintool work station. The plates were incubated at 37 C for 40 hours. The fluorescence intensity were measured at 0h, 8h, 16h, 24h, 32h and 40h time points using ViewLux plate reader during compound treatment.", "values": [{"smiles": "CO[C@H]1O[C@H](CO)[C@@H](O)[C@H](O)[C@H]1O", "Potency": "inactive"}, {"smiles": "CC(C)c1nnc2ccc(-c3ocnc3-c3cc(F)ccc3F)cn12", "Potency": "inactive"}, {"smiles": "CCn1cc(C(=O)O)c(=O)c2cc(F)c(N3CCNCC3)nc21", "Potency": "inactive"}, {"smiles": "CCCOCCOCCO", "Potency": "inactive"}, {"smiles": "Cc1ccc(Nc2nccc(N(C)c3ccc4c(C)n(C)nc4c3)n2)cc1S(N)(=O)=O", "Potency": "inactive"}, {"smiles": "O=C(CCCCCCC(=O)Nc1ccccc1)NO", "Potency": "inactive"}, {"smiles": "Cc1cc(O)c2c(O)c3c(O)cccc3cc2c1", "Potency": "inactive"}, {"smiles": "O=C(OCCOCCO)c1ccccc1Nc1cccc(C(F)(F)F)c1", "Potency": "inactive"}, {"smiles": "OCC1CC=CCC1", "note": "(stereo not given)", "Potency": "inactive"}, {"smiles": "CCc1cccc(N(C)C(N)=Nc2cccc3ccccc23)c1", "Potency": "inactive"}, {"smiles": "[O]=[Bi]", "activity change": "-2.05% [at 6.97 µM, active compounds read high]"}, {"smiles": "CCC1(C)CC(=O)NC1=O", "note": "(stereo not given)", "Potency": "inactive"}, {"smiles": "Nc1nc(Cl)nc2c1ncn2[C@@H]1O[C@H](CO)[C@@H](O)[C@@H]1F", "Potency": "inactive"}, {"smiles": "NC(=O)Nc1ccc(Cl)cc1", "Potency": "inactive"}, {"smiles": "CC(C)=CC=O", "Potency": "inactive"}, {"smiles": "CO/N=C1\\CN(c2nc3c(cc2F)c(=O)c(C(=O)O)cn3C2CC2)CC1CN", "note": "(stereo not given)", "Potency": "inactive"}, {"smiles": "CC(CCc1ccc2c(c1)OCO2)NN", "note": "(stereo not given)", "Potency": "inactive"}, {"smiles": "Cc1oncc1C(=O)Nc1ccc(C(F)(F)F)cc1", "Potency": "inactive"}, {"smiles": "CN1Cc2cc(C(=O)N3CCC(C4CCNCC4)CC3)ccc2N[C@@H](CC(=O)O)C1=O", "Potency": "inactive"}, {"smiles": "CC1CC(=O)NN=C1c1ccc(NCC(C)(C)NCC(O)COc2cc(Cl)ccc2C#N)cc1", "note": "(stereo not given)", "Potency": "inactive"}, {"smiles": "CCc1nn(CCCN2CCN(c3cccc(Cl)c3)CC2)c(=O)n1CCOc1ccccc1", "Potency": "inactive"}, {"smiles": "Nc1ccc(Cl)cc1[N+](=O)[O-]", "Potency": "inactive"}, {"smiles": "Cn1c(=O)c2c(ncn2CC(=O)O)n(C)c1=O", "Potency": "inactive"}, {"smiles": "Brc1cc(-c2ccc(Br)c(Br)c2Br)cc(Br)c1Br", "Potency": "inactive"}, {"smiles": "CC(=O)[C@H]1CC[C@H]2[C@@H]3C[C@H](C)C4=CC(=O)CC[C@]4(C)[C@H]3[C@@H](O)C[C@]12C", "Potency": "inactive"}, {"smiles": "COc1cc2c(N3CCN(C(=O)Nc4ccc(OC(C)C)cc4)CC3)ncnc2cc1OCCCN1CCCCC1", "Potency": "inactive"}, {"smiles": "CCCCCCCCCOC(C)=O", "Potency": "inactive"}, {"smiles": "CCOc1cc(N)c(Cl)cc1C(=O)NCC1CN(Cc2ccc(F)cc2)CCO1", "note": "(stereo not given)", "Potency": "inactive"}, {"smiles": "C[C@@H]1C[C@H]2[C@@H]3CCC4=CC(=O)C=C[C@]4(C)[C@@]3(F)[C@@H](O)C[C@]2(C)[C@@]1(O)C(=O)CO", "Potency": "inactive"}, {"smiles": "CC1=CC(=O)CC(C)(C)C1(O)/C=C/C(C)=C\\C(=O)O", "note": "(stereo not given)", "Potency": "inactive"}, {"smiles": "CCC(C(=O)OCCN(CC)CC)c1ccccc1", "note": "(stereo not given)", "Potency": "inactive"}, {"smiles": "Cc1nc2ccccn2c(=O)c1CCN1CCC(C(=O)c2ccc(F)cc2)CC1", "Potency": "inactive"}, {"smiles": "O=C(CCCCCCCCC#CI)Oc1ccccc1", "Potency": "inactive"}, {"smiles": "CC[C@H](NC(=O)c1cc(F)ccc1NS(=O)(=O)c1cccc2cccnc12)c1ccccc1", "Potency": "inactive"}, {"smiles": "COCC(O)CO", "note": "(stereo not given)", "Potency": "inactive"}, {"smiles": "Cc1ccccc1N1C(=O)c2cc(S(N)(=O)=O)c(Cl)cc2NC1C", "note": "(stereo not given)", "Potency": "inactive"}, {"smiles": "CN(C)C(=O)Nc1ccc(Oc2ccc(Cl)cc2)cc1", "Potency": "inactive"}, {"smiles": "C=CC(C)(C)CC(=O)OC", "Potency": "inactive"}, {"smiles": "CO[C@@]12[C@H](COC(N)=O)C3=C(C(=O)C(C)=C(N)C3=O)N1C[C@@H]1N[C@@H]12", "Potency": "inactive"}, {"smiles": "CC1(C)C2=CCCC(C)(C)[C@]23CC[C@H]1C3", "Potency": "inactive"}]}]}
